Screening results as filed in PubChem.
In the library only some 12% were active in any assay of this set; here they are far more common.
PLK1 PBD inh: blocks phosphopeptide binding to human PLK1 polo-box domain | P53350 | Plk1 PBD binding of FITC phosphopeptide, fluorescence polarization | Potency, µM, actives largely listed as inhibitors | hit rate 2.8% among 360,000; also: series mostly up to about 57 µM; nearly all actives have a fitted effect of over 65% in size
JMJD2A Tudor inh: JMJD2A Tudor domain (human) inhibition; Potency, µM (top dose mostly 114 µM), hits mostly inhibitors; hit rate 4.4% among 390,000; AlphaScreen JMJD2A-Tudor / H3K4me3 peptide binding; O75164; also: nearly all actives have a fitted effect of over 50% in size
BAZ2B inh: blocks human BAZ2B; AlphaScreen BAZ2B-H3K14Ac peptide displacement; Potency, µM (highest dose often 114 µM), most hits filed as inhibitors; hit rate 4.4% among 360,000; also: nearly all actives have a fitted effect of over 60% in size
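AlphaScreen luminescence quantifies BAZ2B engagement of H3K14Ac peptide; the protein and biotinylated peptide are both at 50 nM final, buffer PBS pH 7.4 with 0.01% Tween-20, all steps at room temperature.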
HP1b chromo inh: blocks HP1-beta chromodomain binding to methylated histone tails; P83916; AlphaScreen HP1-beta / biotin-H3K9me3 peptide binding; Potency, µM (titrated, usually from 114 µM), usual class: inhibitors; hit rate 0.56% among 390,000; AID 540317; also: nearly all actives have a fitted effect of over 70% in size
Target sequence (P83916 whole entry, looked up): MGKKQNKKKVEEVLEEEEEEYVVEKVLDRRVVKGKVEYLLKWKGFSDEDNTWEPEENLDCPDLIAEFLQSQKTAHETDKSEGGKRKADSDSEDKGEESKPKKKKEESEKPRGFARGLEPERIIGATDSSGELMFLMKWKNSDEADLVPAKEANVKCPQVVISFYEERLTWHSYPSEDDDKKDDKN
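Compound inhibition of the preformed complex between 50 nM HP1-beta and 50 nM biotinylated H3K9me3 peptide was read by AlphaScreen. Buffer was PBS pH 7.4 with 0.01% Tween-20. Incubations ran 30 min at room temperature, with 10 ug/mL donor/acceptor beads.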
Sfp PPTase inh: Sfp phosphopantetheinyl transferase inhibition | Biochemical Sfp PPTase activity, qHTS | Potency, µM, most hits filed as inhibitors | hit rate 3.5% among 310,000;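 also: the enzyme is Sfp with the accession as filed and its product quenches rhodamine fluorescence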
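After 15 min at room temperature with compound, 15 nM Sfp received 5 uM rhodamine-CoA plus 12.5 uM BHQ-2-ybbR (50 mM Hepes pH 7.6, 10 mM MgCl2). Rate came from the fluorescence difference over 30 min, ex 525/em 598 nm.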
G9a inh: G9a (human) methyltransferase inhibition; AID 504332; Potency, µM (highest dose often 102 µM), actives largely listed as inhibitors; hit rate 8.8% among 350,000; G9a H3K9 monomethylation, AlphaScreen, 2 h; also: nearly all actives have a fitted effect of over 75% in size
Target sequence (Q96KQ7 913-1193 limits assumed): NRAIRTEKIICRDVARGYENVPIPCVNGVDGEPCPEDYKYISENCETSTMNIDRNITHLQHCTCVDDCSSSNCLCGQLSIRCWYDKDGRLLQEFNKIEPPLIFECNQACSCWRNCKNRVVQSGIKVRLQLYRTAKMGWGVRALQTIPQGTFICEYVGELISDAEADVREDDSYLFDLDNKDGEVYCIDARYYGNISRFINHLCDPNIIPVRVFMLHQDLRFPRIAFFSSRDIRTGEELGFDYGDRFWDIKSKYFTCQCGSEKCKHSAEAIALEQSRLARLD
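Using a bead-based AlphaScreen, monomethylated H3K9 product from 2 h room-temperature reactions (G9a 20 nM, peptide 500 nM, SAM 20 uM) was detected with 0.5 ug/mL rabbit anti-H3K9me1 antibody.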
Hits are given with their value; [ ] = another dose, or the depositor's remark. Calls follow the shape of the dose curve; as a rule, active = well fitted curve in the direction sought with a large enough effect; inconclusive = small, poorly fitted or top-dose-only effect, or another doubt; inactive = no such curve, though single readings can be large; an effect the other way counts as inactive or inconclusive.

Screening CCN(CC)CCNCc1ccc(Br)cc1OCC(=O)NCc1ccccc1 returned PLK1 PBD inh inactive, JMJD2A Tudor inh inactive, BAZ2B inh inactive, HP1b chromo inh inactive, Sfp PPTase inh inactive and G9a inh 50.1µM.
CCCN(CC1CC1)C(=S)NC(=O)c1cc(Br)ccc1Cl was read as PLK1 PBD inh inactive, JMJD2A Tudor inh inactive, BAZ2B inh inactive, HP1b chromo inh inactive and G9a inh inactive.
`Cc1cccc(C)c1NC(=O)Cn1cc(C(=O)C2CC2)c2ccccc21` gave JMJD2A Tudor inh inactive, BAZ2B inh inactive, HP1b chromo inh inactive and G9a inh inactive.
Screening CN(/N=C\c1ccc(O)c(O)c1)c1nc(-c2ccccc2)cc(-c2ccccc2)n1 returned PLK1 PBD inh inactive, JMJD2A Tudor inh inconclusive, BAZ2B inh 40µM, HP1b chromo inh inconclusive, Sfp PPTase inh inconclusive and G9a inh 40µM.
CCC(Oc1ccc2c(c1)C(=O)CC(C)(C)O2)C(=O)NCCN1CCCCCC1 (stereo unspecified) was read as PLK1 PBD inh inactive, JMJD2A Tudor inh 44.7µM, BAZ2B inh inconclusive, HP1b chromo inh inconclusive, Sfp PPTase inh inconclusive and G9a inh 12.6µM.
O=C(C1=C(O)C(=O)N(CCOCCO)C1c1cccs1)c1cccs1 (stereo unspecified) was read as PLK1 PBD inh inactive, JMJD2A Tudor inh inconclusive, BAZ2B inh inconclusive, HP1b chromo inh inactive, Sfp PPTase inh inactive and G9a inh 45µM.
COCCNCCCCOc1ccc(Br)cc1C was read as PLK1 PBD inh inactive, JMJD2A Tudor inh 1.1µM, BAZ2B inh 50µM, HP1b chromo inh inconclusive, Sfp PPTase inh inactive and G9a inh 5.6µM.
`Cc1ccc(C)c(N2CCN(C(=O)Cn3ncc4c([nH]c5ccc(C)cc54)c3=O)CC2)c1` gave PLK1 PBD inh inactive, JMJD2A Tudor inh inactive, BAZ2B inh inactive, HP1b chromo inh inactive, Sfp PPTase inh inactive and G9a inh 70.8µM.
Screening O=C(NNC(=S)NC(=O)c1ccccc1Cl)c1cccc([N+](=O)[O-])c1 returned PLK1 PBD inh inactive, JMJD2A Tudor inh inactive, BAZ2B inh inactive, HP1b chromo inh inactive, Sfp PPTase inh inactive and G9a inh 35µM.
`Cc1ccc(C)c(NC(=O)C2CC=CCC2C(=O)O)c1` (stereo unspecified) gave PLK1 PBD inh inactive, JMJD2A Tudor inh inactive, BAZ2B inh inactive, HP1b chromo inh inactive, Sfp PPTase inh inactive and G9a inh inactive.
CC(C)(C)C1CCC(=NNc2ccc(S(N)(=O)=O)cc2[N+](=O)[O-])CC1 (stereo unspecified) was read as PLK1 PBD inh inactive, JMJD2A Tudor inh inconclusive, BAZ2B inh inconclusive, HP1b chromo inh inactive, Sfp PPTase inh inactive and G9a inh 25µM.
For CCn1c(-c2c[nH]c3ccccc23)n[nH]c1=S the results were PLK1 PBD inh inactive, JMJD2A Tudor inh 4µM, BAZ2B inh inactive, HP1b chromo inh inactive, Sfp PPTase inh inactive and G9a inh 1.3µM.
`CSCC[C@H](NC(=O)[C@H](Cc1ccccc1)NC(=O)[C@H](Cc1cnc[nH]1)NC(=O)CNC(=O)[C@@H](NC(=O)[C@H](C)NC(=O)[C@H](Cc1c[nH]c2ccccc12)NC(=O)[C@H](CCC(N)=O)NC(=O)[C@@H]1CCCN1C(=O)[C@@H](NC(=O)[C@@H]1CCC(=O)N1)C(C)C)C(C)C)C(N)=O` gave Sfp PPTase inh inactive.
For Cc1ccccc1NC(=O)CC1SCCNC1=O (stereo unspecified) the results were PLK1 PBD inh inactive, JMJD2A Tudor inh inactive, BAZ2B inh inactive, HP1b chromo inh inactive, Sfp PPTase inh 22.4µM and G9a inh inactive.
For CCOC1(OCC)N=C(N)C2(C#N)C(c3cccc(C)c3)C12C#N (stereo unspecified) the results were PLK1 PBD inh inactive, JMJD2A Tudor inh inactive, BAZ2B inh inactive, HP1b chromo inh inactive, Sfp PPTase inh inactive and G9a inh 40µM.
C=C[C@@]1(C)CC[C@H]2C(=CC[C@@H]3[C@]2(C)CCC[C@@]3(C)C(=O)O)C1 was read as Sfp PPTase inh inactive.
CCCc1nc(N)sc1C(=O)OCC was read as PLK1 PBD inh inconclusive, JMJD2A Tudor inh inactive, BAZ2B inh inactive, HP1b chromo inh inactive, Sfp PPTase inh inactive and G9a inh inconclusive.
`NN/C(=C\[N+](=O)[O-])Nc1ccccc1` gave PLK1 PBD inh inactive, JMJD2A Tudor inh inactive, BAZ2B inh 56µM, HP1b chromo inh inactive, Sfp PPTase inh inactive and G9a inh 20µM.
For Cc1ccc2c(c1)nnn2C1CCN(S(=O)(=O)c2ccc(C(=O)O)cc2)CC1 the results were PLK1 PBD inh inactive, JMJD2A Tudor inh inactive, BAZ2B inh inactive, HP1b chromo inh inactive and Sfp PPTase inh inactive.
For Cc1ccc(C)c(OCCCC(=O)Nc2ccc(N3CCOCC3)cc2)c1 the results were BAZ2B inh inconclusive, Sfp PPTase inh inactive and G9a inh 40µM.
For CC(C)(C)c1csc(NC(=O)Cn2cnc3ccccc3c2=O)n1 the results were PLK1 PBD inh 13µM, JMJD2A Tudor inh inconclusive, BAZ2B inh inactive, HP1b chromo inh inconclusive, Sfp PPTase inh 20µM and G9a inh inconclusive.
CCN(CC(=O)Nc1ccc2c(c1)OCCO2)Cc1cc(=O)n2ccsc2n1 was read as PLK1 PBD inh inactive, JMJD2A Tudor inh inactive, BAZ2B inh inactive, HP1b chromo inh inactive, Sfp PPTase inh inactive and G9a inh inactive.
CC(C)[C@H]1CN=C2N(C[C@H](C)NC(=O)CCC3CCCCC3)[C@H](Cc3ccc(O)cc3)CN21 was read as PLK1 PBD inh 13µM, JMJD2A Tudor inh 79µM, BAZ2B inh inactive, HP1b chromo inh inactive, Sfp PPTase inh 50µM and G9a inh inconclusive.
For CCOc1cc(/C=C\[N+](=O)[O-])ccc1OCC(=O)Nc1ccccc1C the results were PLK1 PBD inh inconclusive, JMJD2A Tudor inh inactive, BAZ2B inh inactive, HP1b chromo inh inactive, Sfp PPTase inh 2µM and G9a inh inconclusive.
`COc1ccc(CCNC(=O)c2cc(Sc3cccc(Cl)c3)nc3ccccc23)cc1OC` gave JMJD2A Tudor inh inactive, BAZ2B inh inactive, HP1b chromo inh inactive and G9a inh inactive.
Screening CC(C)N(Cc1ccccc1)C(=O)/C=C/c1ccccc1[N+](=O)[O-] returned PLK1 PBD inh inactive, JMJD2A Tudor inh inactive, BAZ2B inh inconclusive, HP1b chromo inh inactive, Sfp PPTase inh inactive and G9a inh inactive[12.7 µM].
For O=C(NCc1ccccc1)c1onc(CSc2ccccc2)c1C(=O)NCC1CC1 the results were PLK1 PBD inh inactive, JMJD2A Tudor inh inactive, BAZ2B inh inactive, HP1b chromo inh inactive, Sfp PPTase inh inactive and G9a inh inactive.
CO[C@]1(NC(=O)C2SC(=C(C(N)=O)C(=O)O)S2)C(=O)N2C(C(=O)O)=C(CSc3nnnn3C)CS[C@H]21 (stereo partly specified) was read as Sfp PPTase inh inactive and G9a inh inactive[21.5 µM].
`O=C(/C=C/c1ccco1)N(Cc1ccc(Cl)cc1)C1CCS(=O)(=O)C1` (stereo unspecified) gave PLK1 PBD inh inconclusive, JMJD2A Tudor inh inactive, BAZ2B inh inactive, HP1b chromo inh inactive, Sfp PPTase inh 25µM and G9a inh 45µM.
CCOC(=O)[C@]12CCC=C1N(Cc1ccc3c(c1)OCO3)C(=O)[C@H](CC(=O)NCC13CC4CC(CC(C4)C1)C3)C2 was read as PLK1 PBD inh inactive.
For CCOC(=O)/C(=N\Nc1ccc(Cl)cc1)Sc1nnc(-c2ccc(OC)cc2)n1C the results were PLK1 PBD inh inactive, JMJD2A Tudor inh inactive, BAZ2B inh inconclusive, HP1b chromo inh inactive, Sfp PPTase inh inactive and G9a inh 10µM.
